Screening data as filed in PubChem BioAssay.
Pf growth 96h – Primary qHTS for delayed death inhibitors of the malarial parasite plastid, 96 hour incubation; P. falciparum luciferase reporter growth, 96 h; Potency, µM (series often up to 28.7 µM), for the others: at the top dose activity change, negative = inhibition, actives largely listed as inhibitors; 320,000 tested, 6.9% active; note: potency is the fitted concentration of half-maximal effect; % is set by controls: 0 for no effect and ±100 for the full control effect
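P. falciparum expressing integrated firefly luciferase grown in erythrocytes (2% hematocrit, 0.05% parasitemia final) with compounds for 96 hours at 37 C, 5% CO2. Growth inhibition read as loss of luminescence after adding luciferase detection reagent.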
Cycloheximide cs – Cycloheximide Counterscreen for Small Molecule Inhibitors of Shiga Toxin; cell reporter, cycloheximide protein synthesis inhibition counterscreen; max response, %; 300,000 tested, 12% active; AID 2314, 2010; in the data active = max response mostly above about 13%, no sharp cut-off; inactive = mostly below about 14%; note: read at 38.3 µM for the half of the compounds with a filed dose; 0% is about no effect
LmPK inh – qHTS Assay for Inhibitors of Leishmania Mexicana Pyruvate Kinase (LmPK); purified LmPK, Kinase-Glo ATP luminescence, 1 h; Potency, µM (titrated, usually from 57.5 µM), for the others: at the top dose activity change, negative = inhibition, most hits filed as inhibitors; 290,000 tested, 0.37% active; note: potency is the fitted concentration of half-maximal effect; % is set by controls: 0 for no effect and ±100 for the full control effect
Target sequence (Q27686 whole entry, looked up): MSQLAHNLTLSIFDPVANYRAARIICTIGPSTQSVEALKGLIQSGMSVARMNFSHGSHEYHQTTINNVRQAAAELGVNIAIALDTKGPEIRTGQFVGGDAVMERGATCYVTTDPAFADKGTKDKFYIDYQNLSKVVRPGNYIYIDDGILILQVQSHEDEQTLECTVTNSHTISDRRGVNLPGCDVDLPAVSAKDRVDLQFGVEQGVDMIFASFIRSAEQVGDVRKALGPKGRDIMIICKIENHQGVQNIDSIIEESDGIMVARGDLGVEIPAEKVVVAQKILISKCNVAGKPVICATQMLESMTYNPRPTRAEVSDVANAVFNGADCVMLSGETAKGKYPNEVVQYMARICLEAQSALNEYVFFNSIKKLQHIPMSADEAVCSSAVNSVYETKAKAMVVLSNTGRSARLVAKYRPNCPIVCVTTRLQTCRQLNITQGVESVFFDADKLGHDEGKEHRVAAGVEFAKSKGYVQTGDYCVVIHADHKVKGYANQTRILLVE
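ATP generated from ADP (0.1 mM) and PEP (0.5 mM) by 0.1 nM LmPK over 1 h at room temperature (pH 7.2 imidazole buffer) was detected by coupled luciferase luminescence. Values were normalized to uninhibited and no-enzyme wells.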
Shiga toxin inh – A qHTS for Small Molecule Inhibitors of Shiga Toxin; Vero cells, Shiga toxin protein synthesis inhibition reporter; inhibition, % at 38.7 µM; 290,000 tested, 9.2% active; in the data active = inhibition mostly above about 28%, no sharp cut-off; inactive = mostly below about 43%; note: 0% is about no effect
Pf growth 48h – Primary qHTS for delayed death inhibitors of the malarial parasite plastid, 48 hour incubation; P. falciparum luciferase growth in erythrocytes, 48 h; Potency, µM (doses to about 28.7 µM), without a hit: top-dose activity change, negative = inhibition, hits mostly inhibitors; 310,000 tested, 5.9% active; AID 504832, 2011; note: potency is the fitted concentration of half-maximal effect; % is set by controls: 0 for no effect and ±100 for the full control effect
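Cell-based growth assay: transgenic P. falciparum expressing firefly luciferase, cultured in red cells within RPMI 1640 containing 0.5% w/v Albumax, 24 mM bicarbonate and gentamycin. A drop in luciferase activity indicates inhibition.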
An asterisk follows results filed as active; i = inactive; ? = inconclusive; . = no result given; [ ] = another dose, or the depositor's remark. Shown are actives, neighbours in structure and some others; about 22% of the full set was active somewhere. Unless noted, calls come from the whole dose curve; as a rule, active = well fitted inhibition curve with a large enough effect; inconclusive = small, poorly fitted or top-dose-only effect, or another doubt; inactive = no such curve, though single readings can be large or run the other way.

SMILES | Pf growth 96h | Cycloheximide cs | LmPK inh | Shiga toxin inh | Pf growth 48h
CCC/C(=N\NC(=O)C1CC1)c1ccc(Br)cc1 | 25% | 3 | -1% | 6 | ?
CC(C)C[C@H](NC(=O)C1CCN(S(=O)(=O)c2ccccc2)CC1)C(=O)NCc1ccncc1 | -6% | -3 | 4% | -2 | -9%
Cc1ccccc1OCC(=O)Nc1ccc(C(N)=O)cc1 | 5% | -1 | 0% | 20 | .
COc1cc(CC(=O)Nc2ccc3nc(C)sc3c2)cc(OC)c1OC | -9% | 8 | 0% | -3 | 4%
O=C(Oc1ccc(/C=N/NC(=O)c2ccccc2O)cc1)c1ccccc1 | 6.6µM* | 16* | 4% | 25 | .
Fc1ccc(-c2csc3ncnc(N4CCN(c5ccccc5)CC4)c23)cc1 | 5.9µM* | -4 | 5% | -8 | 12µM*
COc1ccc(C(C(=O)NCc2ccccc2)N(C(=O)c2snc(C(N)=O)c2N)C2CCCC2)cc1 (configuration not stated) | 67% | -2 | 2% | 12 | 15µM*
COc1ccc(/C(C)=N/NC(=O)CN(c2ccc(OC)cc2)S(=O)(=O)c2ccccc2)cc1 | 91% | -4 | -2% | -9 | 0%
CC1=C(C(=O)c2ccccc2)C(c2ccc(OC(F)F)cc2)NC(=S)N1 (configuration not stated) | ? | -3 | -1% | -15 | ?
Cc1ccc(NC(=O)CSc2nc(O)cc(=O)n2C)cc1 | -1% | -3 | 5% | 16 | -4%
O=C(O)c1cccc(Nc2ncnc3ccc(Br)cc23)c1 | 28% | 25* | 6% | 43* | 7%
COC(=O)c1cccnc1-n1c(=O)c2cccnc2n(CC(=O)Nc2ccc(Br)cc2)c1=O | 35% | -7 | -3% | -16 | ?
COc1ccc(/C=C/C(=O)Nc2ccc(NC(C)=O)cc2)cc1S(=O)(=O)N1CCOCC1 | ? | 2 | 1% | 17 | ?
c1ccc(-n2ncc3c2ncn2nc(-c4ccco4)nc32)cc1 | . | 38* | -1% | 46* | 112%
O=C(c1ccc(-c2ccc([N+](=O)[O-])cc2)o1)N1CCCC(C(F)(F)F)C1 (configuration not stated) | 4% | . | . | . | 9.3µM*
COc1ccc(NC(=O)C2CCCC2)cc1 | ? | 10 | 1% | 22 | 29%
CCN(CC)C(C)C#CCC(c1ccccc1)c1ccccc1 (configuration not stated) | ? | -4 | 0% | 1 | ?
COc1cccc(NC(=O)C2CC2)c1 | -2% | . | . | . | 21%
CCN(CC)S(=O)(=O)c1ccc(C(=O)Nc2ccc3c(c2)OCO3)cc1 | ? | 6 | -3% | 32 | -18%
Cc1cccc(C)c1NC(=O)CNC(=O)C1CC(=O)N(Cc2ccccc2)C1 (configuration not stated) | 1% | . | . | . | 1%
Cc1cccc(NC(=O)c2nc(-c3ccccc3)n(-c3ccccc3)n2)c1C | . | -2 | -2% | -27 | -26%
O=C(CSc1nc(-c2ccccc2)c(-c2ccccc2)[nH]1)Nc1ccc2c(c1)OCO2 | ? | 15* | 9% | 24 | -3%
COc1ccc(C)cc1NC(=O)c1cc2cc3ccc(C)cc3nc2o1 | ? | -2 | 2% | 20 | 21%
Cc1c(Cl)c(-c2n[nH]c(=S)n2-c2ccc(F)cc2)nn1C | 4% | 13 | ? | 33 | 2%
Cc1ccc(-c2nc3ncccn3c2Nc2ccc3c(c2)OCO3)o1 | ? | 20* | 3% | 11 | -18%
SMILES | Pf growth 96h | Cycloheximide cs | LmPK inh | Shiga toxin inh | Pf growth 48h
CC(NC(=O)Cn1cc(C(F)(F)F)ccc1=O)c1ccc(F)cc1 (configuration not stated) | ? | 9 | 0%[11.5 µM] | -7 | ?
N#Cc1ccc(C(=O)Nc2ccc([N+](=O)[O-])cc2)c(F)c1 | 23% | 8 | 5% | 52* | 35%
O=C(Cc1ccc(S(=O)(=O)N2CCOCC2)s1)Nc1ccccc1N1CCCC1 | ? | -3 | 1% | -3 | -21%
O=C(CC1C=Cc2ccccc2N1C(=O)c1ccccc1)c1ccccc1 (configuration not stated) | 0.59µM* | 1 | 5% | 11 | ?
COc1ccc(C[C@@H]2CN3C(=NC[C@@H]3C)N2C[C@H](C)NC(=O)CCC2CCCCC2)cc1 | ? | 1 | -7% | -3 | ?
COc1ccc(C(=O)NNC(=S)NC(=O)/C=C/c2cccs2)cc1 | 31% | 37* | 25µM* | 111* | 191%
COc1ccccc1/C=N/NC(=O)c1ccc(-c2ccccc2)cc1 | 38% | 6 | 2% | -5 | 1%
Cc1onc(-c2ccccc2Cl)c1C(=O)OCC(=O)N1CCCc2ccccc21 | ? | 0 | -4% | 12 | 9.3µM*
COc1ccc(OC)c(C2=Nn3c(nnc3-c3ccccc3OC)SC2)c1 | . | 13 | . | 8 | .
CN(CC(=O)N1CCN(c2ccccn2)CC1)S(=O)(=O)c1ccccc1 | 1% | 43* | -6% | 50* | 36%
Cc1ccc(-n2nc(C)c3c2OC(N)=C(C#N)C3c2ccco2)cc1 (configuration not stated) | 47% | 22* | -1% | 75* | -21%
Nc1cc(Cl)ccc1C(=O)OCC(=O)N1CCOCC1 | 29% | 21* | 3% | 25 | 35%
COC(=O)CSc1nnc(C)c(=O)[nH]1 | . | -1 | -1% | -9 | 6%
Cc1ccc(C(=O)N(CCCN(C)C)c2nc3ccc(Cl)cc3s2)cc1C | ? | -7 | -7%[11.5 µM] | -32 | 12µM*
Cc1cccc(C)c1NC(=O)CSc1nnc(-c2ccco2)n1N | ? | 6 | 2% | -12 | -1%
COc1cc(OC)cc(-c2c(-c3cccs3)c3cc(-c4ccn[nH]4)ccc3n2C)c1 | ? | . | . | . | 4.7µM*
COCCCNc1nc2ccccc2nc1NS(=O)(=O)c1cc(Cl)ccc1Cl | -15% | -3 | 0% | -12 | -2%
Cc1ccc(O)c(C)c1 | 13% | . | . | . | 12%
CCN1C/C(=C/c2ccc(OC)c(O)c2)C(=O)/C(=C/c2ccc(OC)c(O)c2)C1 | 1.7µM* | -4 | 2% | -24 | 2.6µM*
O=C(Nc1ccc(F)cc1)c1ccc(NC(=O)C2CCCO2)cc1 (configuration not stated) | 1.9µM* | 21* | -6% | 73* | 33%
CC1(c2ccc3ccccc3c2)NC(=O)N(CC(=O)O)C1=O (configuration not stated) | 50% | -5 | -6% | -7 | 21%
CNC1=CN=C(c2ccccc2)c2cc(Cl)ccc2N1 | . | -1 | . | -13 | .
COc1ccc(CCC(C)NC(=O)Cc2ccc(OC)c(OC)c2)c(OC)c1 (configuration not stated) | 0% | 4 | 1% | 6 | -21%
C#CCOCCOCCOCCNc1nc(N2CCOCC2)nc(N2CCN(C(=O)[C@H]([C@@H](C)CC)n3cc(CCCCN)nn3)CC2)n1 | 8.3µM* | -3 | 2% | -17 | ?
